Inhibition data for 102 molecules are collected here from PubChem BioAssay.

The term inhibition denotes the relative decrease from the control value, in per cent.

Values without a mark were called inactive. How the calls were made is not given here.

The assay deals with Pantothenate synthetase (Mycobacterium tuberculosis (strain ATCC 25618 / H37Rv)) (UniProt P9WIL5). As to the kind of experiment: Coupled enzyme confirmation of inhibitors against recombinant Mtb PanC (AID 375).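 Further: 0% = full reaction with vehicle and 100% = no enzyme background.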 The conditions noted are these: coupled enzyme assay; at 10 µM, hits give high values.
Sequence of Pantothenate synthetase (Mycobacterium tuberculosis (strain ATCC 25618 / H37Rv)) (P9WIL5 whole entry, looked up): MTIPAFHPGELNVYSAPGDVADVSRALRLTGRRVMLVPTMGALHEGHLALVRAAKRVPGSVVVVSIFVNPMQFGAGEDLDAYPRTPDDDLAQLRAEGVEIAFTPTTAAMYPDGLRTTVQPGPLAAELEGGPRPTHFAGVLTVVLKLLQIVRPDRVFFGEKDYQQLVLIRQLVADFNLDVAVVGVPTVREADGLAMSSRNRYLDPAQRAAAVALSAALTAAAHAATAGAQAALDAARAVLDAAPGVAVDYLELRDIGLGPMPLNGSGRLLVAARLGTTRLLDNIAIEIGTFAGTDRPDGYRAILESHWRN

With `CC(C)c1nnc(NC(=O)C2CCCCC2)s1`, the inhibition is 1%. The same measure for `COc1ccc(N2CCN(C(=O)C(OC(C)=O)c3ccccc3)CC2)cc1` (configuration not stated): 3%; for `Cc1cc(C)cc(NS(=O)(=O)c2ccc3[nH]c(=O)[nH]c3c2)c1`: 0%; for `CCOc1ccccc1-c1nc(-c2ccc(NC(=O)Cc3ccccc3OC)cc2)no1`: 2%. `CCC(Sc1ccc(C(=O)O)cc1)C(=O)O` (configuration not stated): the inhibition was 2%.

Turning to `CC(C(=O)O)c1ccc(-c2ccccc2)c(F)c1` (configuration not stated), the inhibition is 0%.

For the molecule `Cc1cc(C)n(-c2nc3sc4c(c3c3nnc(SCC(N)=O)n23)CC(C)(C)OC4)n1`, the inhibition was 0%. Take `O=C(CCCCC(=O)NCc1cccs1)NCc1cccs1`: the inhibition was 8%. For `N#Cc1c(N)n(CCNC(=O)c2cccs2)c2nc3ccccc3nc12`, the inhibition was 9%. As to `NC(=O)c1ccccc1NC(=O)CN1CCOCC1`, the inhibition is 6%. The same measure for `CCOC(=O)C1=C(Cn2cnc3ccccc32)NC(=O)NC1c1cc(C)ccc1C` (configuration not stated): 0%; for `CC(C)[C@H](NC(=O)OC(C)(C)C)c1nnc(SCc2cccc(F)c2)o1`: 1%; for `Cc1ccc(Cn2nnc3c(=O)n(CC(=O)NCC4CCCO4)cnc32)cc1` (configuration not stated): 0%. Under `CC1Cc2cc(/C(O)=C3/C(=O)C(=O)N(CCN4CCOCC4)C3c3cccc(O)c3)ccc2O1` (configuration not stated) stands 6%; under `CCSc1nnc(NC(=O)C(CC)(C(F)(F)F)C(F)(F)F)s1`, 0%; under `COc1ccc(-n2nnnc2SCC(=O)c2ccc(O)c(O)c2)cc1`, 0%.

On to `O=C(Nn1cnnc1)C1Cc2ccccc2CN1S(=O)(=O)c1ccc(F)cc1` (configuration not stated), for which the inhibition is 0%. Turning to `Cc1nc2ccc(S(=O)(=O)NCC(=O)N3CCCCC3)cc2s1`, the inhibition was 0%.

Regarding `Cc1ccc(CNC(=O)C2CCCN(S(=O)(=O)c3cccnc3)C2)cc1` (configuration not stated), the inhibition is 0%.

For `Cc1noc(C)c1C(=O)Nc1ccc(Cl)cc1C(F)(F)F`, the inhibition was 4%. For `CC1=C(C)C(=O)NC(Nc2nc(C)c3cc(C)cc(C)c3n2)N1` (configuration not stated), the inhibition was 0%. With `O=C(CN1CCN(c2cccc(Cl)c2)CC1)N1CCCC1`, the inhibition is 4%.

As for `COc1ccc(C)cc1NC(=O)c1nnn(Cc2cccc(F)c2)c1N`, the inhibition was 13%. Turning to `COc1ccc2c(c1)C1(Nc3ccccc3-c3nc4ccccc4n31)C(=O)N2` (configuration not stated), the inhibition was 0%.

In the case of `Cn1c(C(=O)NCCN2CCN(c3ccccc3F)CC2)cc2c(=O)n(C)c3ccccc3c21`, the inhibition is 7%. Turning to `O=C(COc1ccc(Cl)cc1)Nc1ncccn1`, the inhibition was 9%. The same measure for `CCC(C)(C)NC(=O)C(OC(=O)c1ccco1)c1ccccc1OC` (configuration not stated): 0%. `CCC(=O)Nc1c2c(nn1-c1ccccc1C)CSC2`: the inhibition is 6%. Take `C=CCOc1nc(N2CCCC2)nc(N2CCCC2)n1`: the inhibition was 5%. Consider `O=C(CCCN1C(=O)c2ccccc2C1=O)Oc1ccc(F)cc1`, for which the inhibition is 1%. For the molecule `Cc1ccc(-c2cc(C(F)F)n3ncc(C(=O)N4CCN(c5ccccn5)CC4)c3n2)cc1`, the inhibition was 6%. `CCC(NC(C)C)C(O)c1ccc(O)c(O)c1` (configuration not stated): the inhibition is 0%. `COc1cc(OC)c2c(c1)OC(c1ccc(OC)c(OC)c1)C(O)C2=O` (configuration not stated): the inhibition was 1%.

On to `Cc1ccc(C(C(=O)NC(C)(C)C)N(C(=O)c2csnn2)c2cccc(F)c2)o1` (configuration not stated), for which the inhibition was 0%. Under `CC(C)(C)OC(=O)N1CC=C2C(C#N)=C(N)C(C#N)(C#N)C(c3cccs3)C2C1` (configuration not stated) stands 0%; under `O=C(O)Cc1cc(I)c(Oc2ccc(O)c(I)c2)c(I)c1`, 0%; under `COc1cc2c(c(OC)c1)C(c1ccncc1)CC(=O)N2` (configuration not stated), 0%. For `Cc1cccc(OCCNC(=O)c2ncn[nH]2)c1`, the inhibition is 0%. On to `Cc1oc2c(CN3CCOCC3)c(O)ccc2c(=O)c1-c1ccc(Br)cc1`, for which the inhibition is 0%. The same measure for `CCc1ncc(C(O)c2cccc(OC)c2OC)n1C` (configuration not stated): 0%.

On to `Cc1cc(=O)oc2c1c(C)nn2-c1ccc(C(=O)OC(C)C)cc1`, for which the inhibition is 0%. As to `CC1=CC=CC2=NC(=O)CC(C)(C(=O)N(CC(=O)NC(C)C)C3CCCC3)N12` (configuration not stated), the inhibition is 4%. The same measure for `COc1cc(C(Nc2ccc3c(c2)OCO3)C(=O)NC2CCCCC2)cc(OC)c1OC` (configuration not stated): 2%; for `CCc1ccccc1NC(=O)CSc1ncn[nH]1`: 0%; for `Cc1ccc(S(=O)(=O)N2CCC(C(=O)N[C@@H](Cc3ccccc3)C(=O)O)CC2)cc1`: 0%. As for `O=C(c1cccs1)N1CCN=C1SCc1ccccc1`, the inhibition is 4%. The same measure for `O=C(CSc1nccn1-c1cccc(Cl)c1)NC1CCCC1`: 0%; for `CCOc1ccc2nc(NC(=O)CSc3nnnn3C3CCCCC3)sc2c1`: 1%; for `CCOC(=O)c1ccc(Oc2nc(NC)nc(OC)n2)cc1`: 0%. `CCCCN(CCCNC(=O)C1CCN(S(=O)(=O)CC)CC1)c1ccccc1`: the inhibition was 0%. On to `Cc1ccc(S(=O)(=O)Cc2ccc(C(=O)NCc3ccc4c(c3)OCO4)o2)cc1`, for which the inhibition is 0%. As to `O=C1c2ccccc2C(=O)N1OCc1ccccc1`, the inhibition was 0%. Take `CC(C)(C)C(=O)Cn1c[n+](N)cn1`: the inhibition was 1%.

On to `CCOc1ccccc1NS(=O)(=O)c1c(C)noc1C`, for which the inhibition was 0%. The same measure for `c1ccc2c(CC3=NCCN3)cccc2c1`: 0%; for `CC(C)(C)Nc1nc(OCC(F)(F)F)nc(OCC(F)(F)F)n1`: 0%; for `CCCn1c(NCc2ccc3c(c2)OCO3)nc2ccccc21`: 0%. Turning to `O=c1c2ccccc2nc(SCc2cn3ccsc3n2)n1-c1ccc(F)cc1`, the inhibition is 0%. Under `COc1ccc(-c2nc3c(c(SCC(=O)N4CCOCC4)n2)COC(C)(C)C3)cc1` stands 0%; under `CCn1c(CNc2ccc(C)cc2)nnc1SCC(=O)NCc1ccccc1`, 0%; under `Cc1[nH]nc2c1C1(C(=O)N(Cc3ccc(Cl)cc3)c3ccccc31)C(C#N)=C(N)O2` (configuration not stated), 0%.

For `CCOC(=O)N1CCN(S(=O)(=O)c2cc(Cl)ccc2Cl)CC1`, the inhibition is 3%. On to `N#CC(C(=O)C1CCCCC1)c1nc2ccccc2[nH]1` (configuration not stated), for which the inhibition is 0%. As to `O=C(CSc1ccc(Cl)cc1)OCc1nnc(-c2ccccc2)o1`, the inhibition is 1%.

In the case of `CCOc1ccc2[nH]c(=O)c(CN(Cc3ccccc3)C(=O)N3CCCC3)cc2c1`, the inhibition is 6%. As for `CC1Cc2nc(SCC(=O)N3CCCc4ccccc43)n(C)c(=O)c2S1` (configuration not stated), the inhibition was 1%.

Turning to `CCOC(=O)c1c(C)oc2ccc(OCC(N)=O)cc12`, the inhibition was 0%. As for `Cc1ccc(Nc2nc(Oc3ccc(=O)[nH]n3)nc(N(C)C)n2)cc1`, the inhibition is 0%. The same measure for `CCn1c(C(=O)OC)cc2c1ccn2-c1ccc(F)cc1`: 0%.

As for `CCSc1nnc(NC(=O)CCNS(=O)(=O)c2cc(Br)cnc2N)s1`, the inhibition was 3%. Take `COC(=O)c1ccccc1NC(=O)CSc1nc2c(c(=O)n(C)c(=O)n2C)n1C`: the inhibition was 3%. Turning to `CCSC1=NCN(CCCC(=O)O)CN1`, the inhibition was 0%. Regarding `Cc1nnc(SCC(=O)NCc2ccc3c(c2)OCO3)s1`, the inhibition was 5%. On to `COC(=O)c1cc(OC)c(OCc2cc(C(=O)OC)oc2C)c(OC)c1`, for which the inhibition is 2%. Turning to `CCN1C(=O)OC2(CCCCC2)C1(C)O` (configuration not stated), the inhibition was 0%. Turning to `CC(=O)c1ccc(OCC(O)CN2CCN(CCO)CC2)cc1` (configuration not stated), the inhibition was 4%. For the molecule `O=S(=O)(NCC(c1cccnc1)N1CCN(c2ccccc2)CC1)c1cc(F)ccc1F` (configuration not stated), the inhibition was 0%. Turning to `CCOC(=O)c1c(-c2cccs2)csc1NC(=O)CCCC(=O)O`, the inhibition is 0%.

Take `COc1ccccc1Nc1nc(N)nc(CSc2nccc(C)n2)n1`: the inhibition is 0%. In the case of `O=C1c2ccccc2C(=O)N1CC(O)Cn1nnc2ccccc21` (configuration not stated), the inhibition is 0%. For `Cn1cccc1-c1cc(C(=O)O)[nH]n1`, the inhibition was 0%. The same measure for `CC(C)=CC/C=C1\CCC(C(=O)O)C(C(=O)O)C1` (configuration not stated): 0%; for `C[C@H](NC(=O)Nc1cccc(C(F)(F)F)c1)C(=O)O`: 0%. In the case of `N#C/C(C(=O)N1CCOCC1)=C1/SC=C(c2ccccc2)N1c1ccccc1`, the inhibition was 7%. Under `CCN(c1ccccc1)S(=O)(=O)c1ccc(F)cc1C` stands 1%; under `CCCC(=O)Nc1ccccc1NC(=O)CCC`, 0%.

As for `Cc1cc(C)nc(-n2nc(C)cc2NC(=O)c2ccc(Br)o2)n1`, the inhibition is 0%.

On to `c1ccc(CN2CCN(CCCNc3ccc4nnc(-c5ccccc5)n4n3)CC2)cc1`, for which the inhibition is 10%. `CN(C(=O)C1CCCO1)c1nnc(-c2ccncc2)s1` (configuration not stated): the inhibition is 1%.

`COc1ccc(OC)c(S(=O)(=O)N2CCC(C(=O)NCc3ccccc3OC)CC2)c1`: the inhibition was 0%. The same measure for `CCC1(c2ccc(F)cc2)NC(=O)N(CC(=O)c2ccc[nH]2)C1=O` (configuration not stated): 0%; for `COc1ccc(OC)c2[nH]c(=O)c(CCNC(=O)C(C)C)cc12`: 0%; for `N=c1sc2ccccc2n1-c1ccccc1`: 3%. Regarding `Cc1cccc(N2CCN(Cc3c(C)n(C)n(-c4ccccc4)c3=O)CC2)c1C`, the inhibition is 0%. With `CC12CN3CC(C)(CN(C1)C3c1ccc(Br)cc1)C2` (configuration not stated), the inhibition was 0%. `Cc1sc2nc(SCC(=O)NCc3ccco3)n(CCc3ccccc3)c(=O)c2c1C`: the inhibition was 0%.

Consider `CCn1cc(C(=O)N=c2sc3ccccc3n2C)c(=O)c2ccc(C)nc21`, for which the inhibition is 0%.

For the molecule `COc1nc(OC)nc(N2CCC(C(=O)NCc3cccs3)CC2)n1`, the inhibition was 0%. Turning to `C=Cn1c(N2CCOCC2)nc2c1c(=O)[nH]c(=O)n2C`, the inhibition was 16%. For the molecule `COc1ccc(C2=NO[C@@H]3C(=O)N(c4cccc(C)c4C)C(=O)[C@H]23)cc1OC`, the inhibition is 1%. The same measure for `Cn1c(=O)n(C)c2cc(CNc3ccc(N4CCOCC4)c(C(=O)O)c3)ccc21`: 11%; for `CCN(CCNC(=O)CS(=O)(=O)Cc1nc(-c2cccc(OC)c2)oc1C)c1ccccc1`: 0%.
